According to article PMC6212790, “How bacterial xenogeneic silencer rok distinguishes foreign from self DNA in its resident genome”:
In all, about 33,000 sequences were measured (“e-score”: median about -0.037, highest 2% from about 0.34 on). The full list was thinned out, with the highest values kept by preference.

These sequences were tested against T1, GST-Rok (full length) (Bacillus subtilis subsp. subtilis str. …, UniProt O34857 1-191) (assay: protein binding microarray; Rok is a gene silencer of Bacillus subtilis; high values mean tight binding). Conditions: protein: recombinant; tags: GST (pTH5325, pDEST15-Magic modified); dsDNA, one strand shown.
T1 sequence: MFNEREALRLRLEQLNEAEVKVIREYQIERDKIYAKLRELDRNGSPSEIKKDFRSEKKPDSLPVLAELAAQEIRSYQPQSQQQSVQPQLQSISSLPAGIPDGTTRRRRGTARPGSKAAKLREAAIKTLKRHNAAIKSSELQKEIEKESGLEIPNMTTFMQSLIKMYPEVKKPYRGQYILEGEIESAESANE
How it was run: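 Every oligonucleotide joins a 25-mer constant primer to a 35-mer variable part drawn from a de Bruijn sequence of order 10, so each non-palindromic 8-mer appears at least 32 times and each palindromic 8-mer 16 times. The preference for every 8-mer is reported as a unitless, rank-based enrichment score (E-score). This score spans 0.5 for the most favored 8-mer to −0.5 for the most disfavored.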

Sequence	binding signal
ATAATATG	0.232 E-score
AAAGTACG	0.22 E-score
ATGTAAAT	0.376 E-score
CTAACTAA	0.29 E-score
ATCTACCG	0.409 E-score
ATATTTAA	0.387 E-score
CACCTAAC	0.06 E-score
GCTATCTA	0.33 E-score
GTCTATCA	-0.00992 E-score
AGATTAAT	0.346 E-score
ACCAGAGG	-0.0915 E-score
ACTGGCGG	-0.0567 E-score
AATCTAGA	0.349 E-score
GCGATATA	0.342 E-score
ACATAACG	0.157 E-score
AGCTACAC	0.191 E-score
ATAGTTCC	0.135 E-score
CTAATATC	0.255 E-score
CTAAATAC	0.351 E-score
ATACTATG	0.271 E-score
GCGCAGAA	-0.0702 E-score
GACTTATA	0.257 E-score
CACATATA	0.261 E-score
ATGCAGGA	0.0987 E-score
AGAGCACA	-0.114 E-score
CAATTATA	0.363 E-score

Sequence	binding signal
ACTAGTCC	0.108 E-score
AAACTAAC	0.233 E-score
GGTTTCTA	0.334 E-score
TCCTACAA	0.0302 E-score
AATAGTTA	0.372 E-score
TACAAACA	0.369 E-score
GAGCTACA	0.0398 E-score
CGCAGACA	-0.162 E-score
CTGTAGAC	0.117 E-score
GATTTGTA	0.249 E-score
CACGCTTA	-0.0251 E-score
CTACCAAC	0.164 E-score
AGTACTTA	0.349 E-score
AAATACAG	0.264 E-score
CTAATCTC	0.0718 E-score
ACTCCTAT	0.122 E-score
ACAGAACC	-0.171 E-score
ACGTTCAA	-0.0397 E-score
GTAATCTA	0.245 E-score
CTCTATAC	0.033 E-score
ACCTTCTC	-0.145 E-score
CTAAATAA	0.251 E-score
CGTTCTGA	-0.0208 E-score
TACTAGGA	0.183 E-score
AAATACTA	0.454 E-score
AAACTAAT	0.332 E-score

Sequence	binding signal
ATAGTTGG	0.0271 E-score
AATTTTAG	0.222 E-score
AGTAGAAA	0.42 E-score
ACCTAGTA	0.292 E-score
GGCATTAA	-0.00985 E-score
AAATAGTG	0.231 E-score
CTCAGTTC	-0.0174 E-score
ACTAAATG	0.277 E-score
CAGTAGTA	0.343 E-score
AGATATCG	0.218 E-score
AAACATTT	0.0971 E-score
ACTAATAT	0.385 E-score
CTAGTTAA	0.349 E-score
ACTTACAT	0.349 E-score
TACTCTGA	-0.0307 E-score
TATATACA	0.409 E-score
ATATAATA	0.452 E-score
ATTGATCA	0.101 E-score
AGTTCTAA	0.15 E-score
CGATGGAA	0.0214 E-score
AATTTATG	0.283 E-score
GGTAATCA	0.0323 E-score
ATTAATAC	0.353 E-score
AGAAACAT	0.155 E-score
AGTAAATC	0.262 E-score
ATACATAT	0.399 E-score

Sequence	binding signal
GATAGCGA	0.106 E-score
CATAGGCA	0.0952 E-score
ATCTACAC	0.348 E-score
TGATGTAA	0.134 E-score
AGTCGGAC	-0.171 E-score
TTAGCTAA	0.129 E-score
CTACTGAA	0.0898 E-score
ATTAACTA	0.398 E-score
CTATATCC	0.0894 E-score
ACAACGAC	0.0795 E-score
GGCAGCTA	-0.0821 E-score
GTAATTAC	0.421 E-score
ACGAAACC	-0.0947 E-score
GTACAACA	0.0355 E-score
CTAGATAA	0.302 E-score
ACTAACTA	0.348 E-score
CGAAGCAA	-0.114 E-score
ATACGATA	0.366 E-score
AGACTAGA	0.173 E-score
AGTAGGTA	0.404 E-score
AATATTAC	0.239 E-score
ATATATAC	0.396 E-score
ATGTGCTA	0.222 E-score
ATTAACTC	0.092 E-score
AGATAGAA	0.26 E-score
GTATTAAA	0.109 E-score

Sequence	binding signal
CCATATTA	0.165 E-score
AGTAGTAT	0.405 E-score
AAATAGCG	0.0843 E-score
GCTAGATA	0.342 E-score
AATATTGA	0.287 E-score
AATACTGA	0.188 E-score
CGGTAGAA	0.417 E-score
GCTAGAAA	0.37 E-score
GGTACATA	0.196 E-score
CAATGGAG	-0.17 E-score
AGTCTCTA	0.0503 E-score
ACACTATA	0.245 E-score
CTACTAAC	0.324 E-score
AATATCTC	0.203 E-score
ATGGTAGC	0.287 E-score
ATTGATCG	0.0726 E-score
GTGTATTA	0.205 E-score
TACCAAAA	0.165 E-score
GTAATGGA	0.266 E-score
CTAAATTA	0.252 E-score
CTAGCGTC	-0.0555 E-score
AGACTATA	0.286 E-score
TGCTTGAA	-0.0266 E-score
GAGTTTGA	-0.199 E-score
AATTGACG	0.213 E-score
CTATAATA	0.355 E-score

Sequence	binding signal
ATATATCG	0.381 E-score
CCTATGCC	-0.0371 E-score
GAAATCTC	0.209 E-score
CATTTCGA	-0.0105 E-score
ACCAGCCG	0.0494 E-score
ACAAGTAA	0.185 E-score
AACTAGCT	0.317 E-score
GCACTTAC	-0.0436 E-score
ATATATGG	0.299 E-score
CATCACAG	-0.0903 E-score
CCTACTAA	-0.00507 E-score
AGGGTGAA	-0.17 E-score
ACGTATAT	0.365 E-score
AGTATTAA	0.29 E-score
GAAATGTA	0.351 E-score
AGAGTGAA	-0.0866 E-score
TGATATAA	0.371 E-score
ATATAGAC	0.0949 E-score
ATATACCG	0.385 E-score
GGTATACA	0.187 E-score
AAGCTATA	0.231 E-score
GTCCCGCA	-0.196 E-score
ACCTACCA	0.248 E-score
ATACTAAG	0.175 E-score
AGAGGTGA	-0.164 E-score
GTAAATAA	0.234 E-score

Sequence	binding signal
TAAGGTAA	0.0381 E-score
AGAGCTAG	-0.0248 E-score
AGCAAACC	0.0585 E-score
CTAGTATC	0.241 E-score
ACTTATAA	0.28 E-score
CCTAGTAA	0.256 E-score
CGCTGTGA	-0.0511 E-score
AACAGGCG	-0.0571 E-score
GCTACTAA	0.199 E-score
CGTACTAA	0.217 E-score
AGGTCTGG	-0.0443 E-score
GCTACAGC	0.0848 E-score
ATCTACTC	0.251 E-score
AGACTACT	0.209 E-score
ATACTTTA	0.239 E-score
CACATATG	0.266 E-score
AAATATAA	0.253 E-score
AATGAATT	0.29 E-score
ATCTTTCG	0.109 E-score
AAGTTACA	0.18 E-score
